Assay [1] can be described thus: qHTS assay for small molecule agonists of the p53 signaling pathway (AID 651631; calls by dose curve; further: nearly all actives have a fitted effect of over 15% in size). The essentials: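 Quantitative high-throughput format: 4,000 p53RE-bla HCT-116 cells/well, 5 h pre-incubation, 16 h compound exposure at 37 °C, 2 h room-temperature substrate step, fluorescence intensity measured.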
In general terms: In qHTS, concentration-response curves come from the screen itself.

Assay [2] is described as follows: qHTS assay for small molecules that induce genotoxicity in human embryonic kidney cells expressing luciferase-tagged ATAD5 (AID 651632). Further: nearly all actives have a fitted effect of over 15% in size. In a few lines:
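Concentration-response screen for ATAD5 upregulation in HEK293T luciferase reporter cells; 16 hr treatment at 37C, then luminescence after 30 min with Amplite at room temperature.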

Assay [3] is described as follows: qHTS assay for small molecule agonists of the p53 signaling pathway - cell viability (AID 651633; calls by dose curve;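 further: p53RE-bla HCT reporter cells with a stable beta-lactamase p53 reporter; series mostly up to about 83 µM; nearly all actives have a fitted effect of over 30% in size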). In a few lines: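 p53RE-bla cells were treated with compound for 16 hours at 37 C. Cytotoxicity was then measured as CellTiter-Glo luminescence after 30 min at room temperature.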
A short description of assay [4]: qHTS assay for small molecules that induce genotoxicity in human embryonic kidney cells expressing luciferase-tagged ATAD5 - cell viability (AID 651634; calls by dose curve; further: nearly all actives have a fitted effect of over 25% in size). The essentials: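 15.5 hr compound or vehicle exposure of HEK293T cells expressing luciferase-tagged ATAD5 at 37C; live-cell protease activity is read by fluorescence after 30 min of CellTiter-Fluor.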
Assay [5] is described as follows: qHTS assay for small molecule disruptors of the mitochondrial membrane potential - cell viability (AID 720634; calls by dose curve;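 further: human HepG2 liver cancer cells; series mostly up to about 83 µM; nearly all actives have a fitted effect of over 20% in size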). In a few lines: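 In this qHTS format, HepG2 cells plated overnight were pinned with compound, incubated 1 hr, and assayed for ATP luminescence with CellTiter-Glo after m-MPI dye addition.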
Assay [6] is described as follows: qHTS assay for small molecule disruptors of the mitochondrial membrane potential (AID 720635). Further: potency means the concentration at half of the fitted maximal effect. The essentials:
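HepG2 cells exposed to compound 1 hr at 37C, then Mito-MPS dye 30 min. Ratio read of aggregate (540/590 nm) versus monomer (490/535 nm) fluorescence.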

The nature of assay [7]: qHTS assay to test for compound auto fluorescence at 590 nm (red) in HepG2 cells (AID 720674). In a few lines:
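Fluorescence at 590 nm emission following 540 nm excitation was recorded from HepG2 wells one hour after compound transfer, with DMSO-only wells as vehicle and Rose Bengal sodium equivalency as the scale.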

Assay [8] in a line: qHTS assay to test for compound auto fluorescence at 535 nm (green) in HepG2 cells (AID 720675).
The nature of assay [9]: qHTS assay to test for compound auto fluorescence at 460 nm (blue) in HEK293 cells (AID 720678). In a few lines: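 HEK293 cells (2,000 per well, medium with 10% dialyzed FBS) attached for 4-5 hr at 37C, then received compound and stood overnight at 37C, 5% CO2. Blue fluorescence was read at Ex/Em 405/460 nm and expressed relative to triamterene.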
A short description of assay [10]: qHTS assay to test for compound auto fluorescence at 590 nm (red) in HEK293 cells (AID 720679). The essentials:
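HEK293 cells (2,000/well, medium with 10% dialyzed FBS) attached for 4-5 hr at 37C, received 23 nL compound and were incubated overnight at 37C, 5% CO2. Red fluorescence was then read at 540/590nm Ex/Em, referenced to Rose Bengal sodium.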

Assay [11] in a line: qHTS assay to test for compound auto fluorescence at 460 nm (blue) in HEK293 cell free culture (AID 720681). The essentials:
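Compounds were added to cell-free DMEM with 10% FBS and fluorescence read directly. The blue channel used 405 nm excitation and 460 nm emission, with triamterene as the reference fluorophore.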

A short description of assay [12]: qHTS assay to test for compound auto fluorescence at 535 nm (green) in HEK293 cell free culture (AID 720682). In a few lines: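 Measurement is a direct plate read of green fluorescence (485 nm in, 535 nm out) after compound addition to serum-supplemented DMEM lacking cells, with fluorescein used to express intensities.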
Assay [13] is described as follows: qHTS assay to test for compound auto fluorescence at 590 nm (red) in HEK293 cell free culture (AID 720683). In a few lines:
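Cell-free wells of DMEM with 10% FBS received compound, and intrinsic fluorescence was read at excitation/emission 540/590 nm. Values expressed as equivalence to Rose Bengal sodium.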

Assay [14] can be described thus: qHTS assay to test for compound auto fluorescence at 590 nm (red) in HepG2 cell free culture (AID 720684). In a few lines: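 Rose Bengal sodium served as the reference for red signal. Test compounds were dispensed into serum-containing MEM (10% FBS) without cells, and plates were read at 540/590 nm.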
The nature of assay [15]: qHTS assay to test for compound auto fluorescence at 460 nm (blue) in HepG2 cell free culture (AID 720685). The essentials:
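Cell-free plates of MEM plus 10% FBS received 23 nL compound or DMSO vehicle; blue-channel (405/460 nm) intensity scored against triamterene as reference fluorophore.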

A short description of assay [16]: qHTS assay to test for compound auto fluorescence at 535 nm (green) in HepG2 cell free culture (AID 720686).
Assay [17] concerns the target Glucocorticoid receptor (Homo sapiens) (UniProt P04150). Kind of assay: qHTS assay to identify small molecule antagonists of the glucocorticoid receptor (GR) signaling pathway (AID 720692; active means well fitted inhibition curve with a large enough effect in the signal ratio in the repeat runs, not every such curve was filed as active; the % refers to the signal ratio). The essentials:
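Tox21 10K library screened in concentration-response for blockade of dexamethasone (5 nM final)-induced GRE-bla reporter activity in HeLa cells; 18 h treatment, fluorescence read.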

The nature of assay [18]: qHTS assay to test for compound auto fluorescence at 535 nm (green) in HEK293 cells (AID 720680).
A short description of assay [19]: qHTS assay to test for compound auto fluorescence at 460 nm (blue) in HepG2 cells (AID 720687). The essentials:
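HepG2 cells in MEM with 10% FBS, attached overnight at 37 C, were exposed to compound or DMSO for 1 hr at 37 C, 5% CO2. Blue fluorescence was read at 405/460 nm, with triamterene as reference fluorophore.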

The target in assay [20] is Glucocorticoid receptor (Homo sapiens) (UniProt P04150). Kind of assay: qHTS assay to identify small molecule agonists of the glucocorticoid receptor (GR) signaling pathway (AID 720691; active means well fitted activation curve with a large enough effect in the signal ratio in the repeat runs, not every such curve was filed as active; the % refers to the signal ratio). The essentials: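 Measures GR pathway activation through a GRE-beta-lactamase reporter stably integrated in HeLa cells, with 18 h compound treatment at 37 C and fluorescence detection using a FRET substrate.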

A number with no mark means an inactive call. Results filed as inconclusive are left out. Calls of active or inactive are those of the source. Unless noted, the call rests on the fitted dose curve; in most records, active means well fitted curve in the direction sought with a large enough effect in the repeat runs; inconclusive means weak or mixed curves; inactive means no such curve, though single readings can be large; an effect the other way counts as inactive or inconclusive.

Chain of Glucocorticoid receptor (Homo sapiens) (P04150 whole entry, looked up): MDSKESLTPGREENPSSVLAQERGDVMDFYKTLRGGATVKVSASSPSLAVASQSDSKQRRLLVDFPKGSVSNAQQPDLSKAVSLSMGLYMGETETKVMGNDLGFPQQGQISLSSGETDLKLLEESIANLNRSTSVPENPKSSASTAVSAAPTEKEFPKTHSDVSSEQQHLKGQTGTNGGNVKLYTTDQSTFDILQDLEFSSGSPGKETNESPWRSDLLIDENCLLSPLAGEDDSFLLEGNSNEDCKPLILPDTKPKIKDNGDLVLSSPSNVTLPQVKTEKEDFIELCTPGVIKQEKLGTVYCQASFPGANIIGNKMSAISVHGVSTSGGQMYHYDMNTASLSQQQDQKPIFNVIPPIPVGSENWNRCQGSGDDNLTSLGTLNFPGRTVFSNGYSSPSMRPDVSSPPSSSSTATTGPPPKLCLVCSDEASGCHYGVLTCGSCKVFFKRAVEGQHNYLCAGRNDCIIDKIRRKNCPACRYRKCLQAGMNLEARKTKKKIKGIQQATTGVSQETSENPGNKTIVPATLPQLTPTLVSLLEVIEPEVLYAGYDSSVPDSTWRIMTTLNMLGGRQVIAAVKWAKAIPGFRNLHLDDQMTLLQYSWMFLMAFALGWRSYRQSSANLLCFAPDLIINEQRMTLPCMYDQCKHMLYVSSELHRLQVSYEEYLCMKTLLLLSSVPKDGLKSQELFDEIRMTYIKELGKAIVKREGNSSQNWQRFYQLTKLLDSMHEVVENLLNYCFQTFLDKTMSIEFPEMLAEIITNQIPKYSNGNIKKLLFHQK

Regarding `C[C@@H]1CN(c2c(F)c(N)c3c(=O)c(C(=O)O)cn(C4CC4)c3c2F)C[C@H](C)N1`, the Potency entry in assay [1], in assay [2], in [3], in [4], in assay [5] and in [6] was “inactive” in each case. The Potency entry in [17] is “inactive”. Moreover, the compound was classed as inactive in [7], in [8], in assay [9], in [10], in assay [11] and in assay [12]. In addition, the compound was classed as inactive in assay [13], in [14], in [15] and in [16].

As for `CC(=O)N[C@@H](CC(C)C)C(=O)O`, the Potency result in [1], in assay [2], in [3], in assay [4], in [5] and in [6] was “inactive” in each case. Besides, the compound was called inactive in assay [7], in assay [8], in assay [9], in assay [10], in assay [18] and in assay [11]. The result in assay [12], in assay [14], in assay [16] and in [19] was inactive.

As for `CO[C@@]1(NC(=O)CSCC#N)C(=O)N2C(C(=O)O)=C(CSc3nnnn3C)CS[C@@H]21`, the Potency result in assay [1], in [2], in assay [3], in assay [4], in assay [5] and in assay [6] was “inactive” in each case. Also, the Potency result in [20] is “inactive”. Also, the result in [7], in assay [8], in assay [9], in [10], in assay [18] and in assay [12] was inactive. The outcome in [15], in [16] and in [19] was inactive.

Take `CCN(O)CC`: the Potency entry in [1], in [2], in [3], in assay [4], in [5] and in assay [6] was “inactive” in each case. For the same compound, the compound was called inactive in assay [7], in assay [8], in [9], in [10], in [18] and in [11]. Moreover, the compound was called inactive in assay [12], in assay [13], in assay [14], in assay [15], in [16] and in assay [19].

For the compound `CC(C)S`, the Potency entry in [1], in assay [2], in assay [3], in assay [4], in assay [5] and in assay [6] was “inactive” in each case. Besides, the Potency entry in assay [20] and in assay [17] was “inactive” throughout. Also, the compound was called inactive in [7], in assay [8], in assay [9], in assay [10], in [18] and in assay [11]. Moreover, the compound was classed as inactive in assay [12], in assay [13], in assay [14], in assay [15] and in assay [19].

Regarding `Oc1ccccc1C=NCc1ccccc1`, the Potency entry in [1], in [2], in assay [3], in [4], in [5] and in [20] was “inactive” in each case. In [17], the Potency result was “inactive”. Moreover, the Potency in assay [6] is 21.1 µM (active). Also, the outcome in [7], in assay [8], in assay [9], in assay [18], in assay [11] and in [12] was inactive. Besides, the result in assay [13], in assay [14], in assay [15] and in assay [19] was inactive.

For `Nc1cccc(S(=O)(=O)O)c1`, the Potency result in assay [1], in assay [2], in assay [3], in assay [4], in assay [5] and in assay [20] was “inactive” throughout. Further, in assay [6], the Potency was 0.0972 µM (active). Besides, the compound was classed as inactive in [7], in [8], in [9], in [18], in assay [11] and in assay [12]. Moreover, the call in assay [14], in assay [15] and in [16] was inactive.

The record behind these values is PubChem BioAssay (Tox21).
